Assay results: PubChem BioAssay AID1159580 (chemical genetic matrix, 2015)
“And” between values parts separate entries of the source, which are not always exact repeats. Equal entries are not always repeated. The whole screen tested about 5,500 compounds, of which about 2,000 (36%) were called active. Not shown: some 18% with an inconclusive outcome. Rule as the data show it: active = normalized growth mostly below about 0.91 (no sharp cut-off); inconclusive = no clear call, values can overlap the other calls; inactive = mostly above about 0.92. This is one part of the list.

Assay: chemical genetic growth profiling, strain panel (AID 1159580);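 also: tested at 20 µM; growth read once vehicle control cultures reached saturation at 30 °C; 1 = growth at the plate median or of vehicle wells; lower values mean less growth of the strain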
Conditions: S. cerevisiae deletion strains, growth OD

Measured: normalized growth

CCn1cc(C(=O)O)c(=O)c2ccc(C)nc21
inactive: locus YAL013W, strain DEP1, active compounds read low 0.938 and 0.977 | locus YAL040C, strain CLN3, active compounds read low 0.961 | locus YBL061C, strain skt5, active compounds read low 0.928 | locus YBR009C, strain hhf1, active compounds read low 0.947 | locus YBR021W, strain FUR4, active compounds read low 1.09 | locus YBR023C, strain chs3, active compounds read low 0.945 | locus YBR171W, strain sec66, active compounds read low 0.931 | locus YBR231C, strain swc5, active compounds read low 0.936 | locus YCL011C, strain gbp2, active compounds read low 0.939 | locus YCL016C, strain dcc1, active compounds read low 0.945 | locus YCL029C, strain bik1, active compounds read low 0.935 | locus YCL061C, strain MRC1 (second series), active compounds read low 0.961 | locus YCL061C, strain MRC1, active compounds read low 0.936 | locus YCL069W, strain vba3, active compounds read low 0.943 | locus YCR088W, strain abp1, active compounds read low 0.953 | locus YDL005C, strain med2, active compounds read low 0.983 | locus YDL035C, strain GPR1, active compounds read low 0.963 | locus YDL074C, strain BRE1, active compounds read low 1.06 | locus YDL101C, strain DUN1, active compounds read low 0.941 | locus YDL134C, strain PPH21, active compounds read low 0.912 | locus YDL185W, strain tfp1, active compounds read low 0.924 | locus YDR001C, strain nth1, active compounds read low 0.94 | locus YDR069C, strain doa4, active compounds read low 0.932 | locus YDR101C, strain arx1, active compounds read low 0.92 | locus YDR150W, strain NUM1, active compounds read low 0.936 and 0.96 | locus YDR159W, strain sac3, active compounds read low 1.07 | locus YDR162C, strain NBP2, active compounds read low 0.936 | locus YDR297W, strain sur2, active compounds read low 0.928 | locus YDR318W, strain mcm21, active compounds read low 0.963 | locus YDR334W, strain swr1, active compounds read low 0.916 | locus YDR335W, strain msn5, active compounds read low 0.937 | locus YDR363W, strain ESC2, active compounds read low 0.965 | locus YDR388W, active compounds read low 0.941 | locus YDR392W, strain spt3, active compounds read low 1.03 | locus YDR502C, strain sam2, active compounds read low 0.961 | locus YEL003W, strain gim4, active compounds read low 0.939 | locus YEL037C, strain rad23, active compounds read low 0.926 | locus YEL061C, strain CIN8 (second series), active compounds read low 0.935 | locus YEL061C, strain CIN8, active compounds read low 0.946 | locus YER002W, strain NOP16, active compounds read low 0.958 | locus YER015W, strain faa2, active compounds read low 0.947 | locus YER016W, strain bim1, active compounds read low 0.924 | locus YER110C, active compounds read low 0.9 | locus YER111C, strain swi4, active compounds read low 0.966 | locus YER155C, strain BEM2 (second series), active compounds read low 0.943 | locus YER155C, strain BEM2, active compounds read low 0.951 | locus YER167W, strain BCK2, active compounds read low 0.988 | locus YFR010W, strain ubp6, active compounds read low 0.974 | locus YGL078C, strain dbp3, active compounds read low 0.947 | locus YGL086W, strain mad1, active compounds read low 0.954 | locus YGL227W, strain vid30, active compounds read low 0.939 | locus YGL248W, strain PDE1, active compounds read low 0.906 | locus YGL253W, strain hxk2, active compounds read low 0.957 | locus YGR078C, strain PAC10, active compounds read low 0.997 | locus YGR135W, strain pre9, active compounds read low 0.916 | locus YGR229C, strain SMI1, active compounds read low 1 and 0.98 | locus YHR013C, strain ard1, active compounds read low 1.02 | locus YHR027C, strain rpn1, active compounds read low 0.938 | locus YHR030C, strain SLT2, active compounds read low 0.921 and 0.918 | locus YHR079C, strain IRE1 (second series), active compounds read low 0.932 | locus YHR079C, strain IRE1, active compounds read low 0.97 | locus YHR142W, strain chs7, active compounds read low 0.979 | locus YHR200W, strain rpn10, active compounds read low 0.963 | locus YIL066C, strain RNR3, active compounds read low 0.972 | locus YIL073C, strain SPO22, active compounds read low 0.97 | locus YIL125W, strain kgd1, active compounds read low 0.951 | locus YJL092W, strain hpr5, active compounds read low 0.961 | locus YJL095W, strain BCK1 (second series), active compounds read low 0.942 | locus YJL095W, strain BCK1, active compounds read low 0.949 and 0.948 | locus YJL115W, strain asf1, active compounds read low 0.956 | locus YJL129C, strain trk1, active compounds read low 0.972 | locus YJL154C, strain vps35, active compounds read low 0.959 | locus YJL164C, strain tpk1, active compounds read low 0.946 | locus YJL166W, strain qcr8, active compounds read low 0.94 | locus YJL187C, strain SWE1 (second series), active compounds read low 0.93 | locus YJR043C, strain POL32, active compounds read low 0.967 | locus YJR066W, strain TOR1, active compounds read low 0.899 | locus YJR075W, strain HOC1, active compounds read low 0.972 and 0.961
active: locus YAL021C, strain ccr4, active compounds read low 0.805 | locus YAL026C, strain drs2, active compounds read low 0.855 | locus YAL030W, strain snc1, active compounds read low 0.917 | locus YBR229C, strain ROT2, active compounds read low 0.914 | locus YBR279W, strain paf1, active compounds read low 0.924 | locus YDL040C, strain nat1, active compounds read low 0.923 | locus YDL192W, strain arf1, active compounds read low 0.9 | locus YDR137W, strain rgp1, active compounds read low 0.345 | locus YDR195W, strain ref2 0.691 | locus YGL167C, strain pmr1, active compounds read low 0.912 | locus YGL173C, strain kem1, active compounds read low 0.799 | locus YGL240W, strain doc1, active compounds read low 0.834 | locus YHR094C, strain hxt1, active compounds read low 0.923 | locus YHR129C, strain ARP1, active compounds read low 0.918 | locus YIR030C, strain dcg1, active compounds read low 0.914 | locus YJL134W, strain LCB3, active compounds read low 0.92 | locus YJL168C, strain set2, active compounds read low 0.895
